Source: publication PMC4552634, “A New Set of Chemical Starting Points with Plasmodium falciparum Transmission-Blocking Potential for Antimalarial Drug Discovery” (PLoS ONE, 2015)
Among all 13,000 compounds or so, about 3,200 (25%) showed an effect of 50% or more. This is one part of the list.

Each compound was assayed on P. falciparum stage V gametocytes. Details: 48 h, 5 µM; inhibitor.
Parameters: BacTiter-Glo ATP luminescence viability of purified stage V gametocytes in 384-well plates, per cent inhibition versus DMSO

Compound | % Inhibition [%]
N#Cc1ccc(Cn2ccc3c4c(N)nc(N)nc4ccc32)cc1 [TCMDC-137820] | 103.8
CCCC1CCNC(C(O)c2ccnc3ccc(OC)cc23)C1 (stereo not shown) [TCMDC-138276] | 11.37
O=C(Nc1ccc(Cn2ncc(N3CCNCC3)c(Cl)c2=O)cc1)Nc1ccc(-c2ccccc2)cc1 [TCMDC-141922] | -25.28
CCOC(=O)c1ccc(NC(=O)Nc2cccc(-c3ccc(-c4nc5ccc(F)cc5[nH]4)cc3)c2)cc1 [TCMDC-133267] | -0.2568
O=C(Cc1ccc[n+]([O-])c1)Nc1ccc(-c2cccc(-c3nc4cc(C(F)(F)F)ccc4[nH]3)c2)cc1 [TCMDC-136991] | -49.92
CCCOc1ccc(CCCON2C(N)=NC(N)=NC2(C)C)cc1 [TCMDC-131757] | 14.14
O=c1cc(NCCC2CC=CCN2Cc2ccc(Cl)c(Cl)c2)[nH]c2ccccc12 (stereo not shown) [TCMDC-139445] | 3.776
Cc1cc(-c2ccc(NC(=O)N3CCc4cc(Cl)c(N5CCN(C)CC5)cc43)cc2)ccc1C#N [TCMDC-139292] | 55.12
O=C(CNC1=NCCN1)Nc1ccc(NC(=O)Nc2ccc(NC(=O)CNC3=NCCN3)cc2)cc1 [TCMDC-137202] | 4.446
COc1ccc(CN(C)CCCOc2ccc(NC(=O)c3cccc4c(=O)c5cccc(F)c5[nH]c34)cc2)cc1OC [TCMDC-131846] | 60.98
NC(N)=NN=Cc1c[nH]c2ccc(-c3ccccc3)cc12 [TCMDC-138961] | -59.33
O=C(CNC(=O)c1ccc(O)cc1)Nc1cccc(-c2cccc(-c3nc4ccc(C(F)(F)F)cc4[nH]3)c2)c1 [TCMDC-136816] | 11.2
NS(=O)(=O)c1cccc(Nc2nccc(-c3c(-c4cccc(NC(=O)c5c(F)cccc5F)c4)nn4ccccc34)n2)c1 [TCMDC-135780] | -65.73
CC(C)N(Cc1ccc(-c2ccc(C(F)(F)F)cc2)cc1)C(=O)Cn1c(CCc2cccc(F)c2F)cc(=O)c2ccc(CCCN3CCCCC3)cc21 [TCMDC-141581] | 119.6
Cc1ccc(Cn2ncc(N3CC(C)NC(C)C3)c(Cl)c2=O)cc1NC(=O)Nc1ccc(-c2ccccc2)cc1 (stereo not drawn) [TCMDC-141937] | 14.65
CCC(CC)n1cc2c(ccc3nc(N)nc(N)c32)n1 [TCMDC-138019] | -28.37
CC[C@H]1CN2CC[C@H]1C[C@H]2[C@H](O)c1cc(-c2cccc(C)c2)nc2ccc(OC)cc12 [TCMDC-141191] | 44.26
Cc1cc(OCc2ccncc2)cc2c1C(=O)CC(C)(C)O2 [TCMDC-131314] | 21.7
CNCc1cccc2[nH]c(-c3csc(Cc4cc(Cl)ccc4OCC(C)C)n3)nc12 [TCMDC-132172] | 92.59
CCC1(CC)N=C(N)N=C(N)C1c1ccc(Cl)c(Cl)c1 (stereo not shown) [TCMDC-137597] | 8.83
COc1cc(NC(=O)c2cccs2)c(C(=O)NCc2ccc(C)cc2)cc1OC [TCMDC-125007] | 20.88
CCOC(=O)c1ccc(NC(=O)Nc2cccc(-c3ccc(-c4nc5ccc(C(F)(F)F)cc5[nH]4)cc3)c2)cc1 [TCMDC-133261] | -31.99
Cc1ccc(O)cc1Nc1ccnc2cc(-c3ccc(CN4CCCCC4)o3)ccc12 [TCMDC-138384] | 25.1
C#CCCC(=O)Nc1cccc(-c2cccc(-c3nc4ccc(C(F)(F)F)cc4[nH]3)c2)c1 [TCMDC-136856] | 5.566
CO/C(=C\C=C\c1cc2cc(Cl)c(Cl)cc2[nH]1)C(=O)NCCCN1CCN(c2cccc(Cl)c2)CC1 [TCMDC-139141] | 15.28

Compound | % Inhibition [%]
CCCCCN1CCC(CNS(=O)(=O)c2ccc(C(=O)Nc3cccc(C(F)(F)F)c3)cc2)CC1 [TCMDC-132775] | -3.109
CC(=O)Nc1ccc(NC(=O)c2cc(-c3ccc(C)cc3O)n[nH]2)cc1 [TCMDC-125182] | 0.9116
O=C(/C=C/c1ccc(Cl)c(Cl)c1)NC1CCC(CN2CCC(c3c[nH]c4ccccc34)CC2)CC1 (stereo not drawn) [TCMDC-139447] | 56.58
COc1cc(Cc2cnc(N)nc2N)ccc1OCc1cccc(Oc2ccccc2)c1 [TCMDC-138681] | -11.55
c1cc2nc(CCCCc3nc4ccc(C5=N[C@H]6CCCC[C@H]6N5)cc4[nH]3)[nH]c2cc1C1=N[C@H]2CCCC[C@H]2N1 [TCMDC-137233] | 16.03
O=C(N[C@@H](Cc1ccccc1)C(=O)NCCN1CCCC1)c1ccc(O)c(-c2ccc(Cl)c(Cl)c2)c1 [TCMDC-140829] | 26.26
COCCNC(=O)c1ccc(OC2CCN(CC(C)=Cc3ccccc3)CC2)c(Cl)c1 [TCMDC-124691] | 9.67
CCCc1cc(NCc2ccncc2)nc(Nc2ccc(F)cc2)n1 [TCMDC-134012] | 34.89
CC(C)C[C@H](NC(=O)c1ccc(OCCN2CCOCC2)cc1)C(=O)N[C@H](/C=N/NC(=O)c1ccccc1)CCc1ccccc1 [TCMDC-135817] | 2.96
COCCNCc1ccc(-c2cccc(CN(C(=O)NCCc3ccccc3)C3CCN(Cc4ccccc4)CC3)c2)cc1 [TCMDC-140616] | 102.8
CCc1ccc(CN2CCC(CN(c3ccc(N4CCOCC4)c(F)c3)S(=O)(=O)c3ccc(C(C)(C)CC)cc3)CC2)cc1 [TCMDC-135290] | -12.43
O=C(Nc1cccc(CN2CCCN(Cc3cccnc3)CC2)c1)c1cc2ccccc2s1 [TCMDC-141868] | 50.41
CN(c1ccccc1C(=O)Nc1cc(Cl)ccc1Oc1ccccc1)S(=O)(=O)c1ccccc1 [TCMDC-124364] | 33.71
O=C(/C=C/c1ccccc1Cl)Nc1ccc(Br)c(OCCN2CCC(O)(c3ccccc3)CC2)c1 [TCMDC-140960] | 2.038
CCc1c[nH]c2c(N3CCCS3(=O)=O)cc(C(=O)N[C@@H](Cc3ccccc3)[C@H](O)CNC(C)(C)CCCC(C)C)cc12 [TCMDC-135168] | 100.1
COC(=O)[C@@H](NC(=O)[C@H](Cc1ccc(OC)c(OC)c1)Nc1ccc(C#N)c2ccccc12)c1ccc(O)cc1 [TCMDC-136637] | 53.18
O=C(/C=C/c1ccc(Cl)c(Cl)c1)N1CCC(CN2CCC(c3c[nH]c4ccncc34)CC2)CC1 [TCMDC-140074] | 108.3
CCOc1cc(NC(=O)Nc2ccnc3ccccc23)cc(OC)c1 [TCMDC-139788] | 14.31
CC[C@H](C)[C@@H](C(=O)N1CCOCC1)N1CC[C@H](NS(=O)(=O)CC(C)(C)c2ccc(Cl)cc2)C1=O [TCMDC-138910] | -4.326
NC(=O)c1cccc(C(=O)Nc2ccc(-c3cccc(-c4nc5ccc(C(F)(F)F)cc5[nH]4)c3)cc2)c1 [TCMDC-132200] | -70.46
Cc1cccc2nc(-c3ccc(-c4cccc(CN5CCC(N)C5)c4)s3)[nH]c12.O=C(O)C(F)(F)F (stereo not shown) [TCMDC-133873] | 89.08
O=c1cc(NCCCNCc2cc(Cl)c(Cl)cc2Cl)[nH]c2ccccc12 [TCMDC-139631] | -58.3
CCOc1ccnc(=O)[nH]1 [TCMDC-124258] | 20.67
CCCCCCC(C)c1cc(O)c2c(c1)OC(C)(C)C=C2c1ccncc1 (stereo not shown) [TCMDC-131636] | -3.085
CC(=O)N(C)c1cccc(CNc2cc(C)nc(Nc3ccc(C)cc3)n2)c1 [TCMDC-134005] | 7.958

Compound | % Inhibition [%]
COc1cccc(C(=O)NCc2cccs2)c1Oc1ccccc1 [TCMDC-141236] | 3.513
Cc1ccc(C2=NNC3(S2)C(=O)Nc2ccc(C)cc23)cc1 (stereo not shown) [TCMDC-123866] | 44.96
COc1c(Br)cc(Br)cc1-c1ccc(CN2C3CCCC2CCC3)[nH]1 [TCMDC-138965] | -8.76
CC(C)(C)c1ccc(CNC(=O)c2cc(CNC3CCC(N)CC3)ccc2O)cc1 (stereo not shown) [TCMDC-140776] | 87.73
CCCCc1ccc2[nH]c(NC(=O)OC)nc2c1 [TCMDC-131798] | -12.96
NCCCNc1ccc(-c2ccc(NC(=O)Nc3cc(C(F)(F)F)ccc3F)cc2)cn1 [TCMDC-133550] | 53.18
COc1ccc(Nc2nccc(N3CCC(NC(=O)Nc4cccc(C(C)=O)c4)C3)n2)cc1 (stereo not shown) [TCMDC-133610] | -16.63
O=C(NC1CCCCC1)c1ccc(O)c(-c2cccc(C(F)(F)F)c2)c1 [TCMDC-140163] | -1.763
COc1cc2c(cc1C(F)(F)F)N(C(=O)Nc1cc(F)c(F)c(-c3cccnc3)c1)CC2 [TCMDC-139061] | 5.239
CCCC(C)NC(=O)[C@H]1CNCCN1C(=O)CCCc1ccccc1 (stereo partly drawn) [TCMDC-141270] | 1.864
O=C(Nc1ccc(C(F)(F)F)cc1)c1ccc(S(=O)(=O)NC2CCN(CC3CCCCC3)CC2)cc1 [TCMDC-133676] | -72.67
Cc1ccccc1OCC(=O)Nc1ccc(-c2nc3cc4ccccc4cc3[nH]2)cc1 [TCMDC-125670] | 10.69
O=C(NCCCN1CCOCC1)c1ccc(-c2cccc(NC(=O)c3ccc(Cl)c(Cl)c3)c2)cc1 [TCMDC-133693] | -20.47
CN(Cc1cnc2nc(N)nc(N)c2n1)c1ccc(C(=O)N[C@H](CCC(=O)OC(C)(C)C)C(=O)N[C@@H](CCC(=O)OC(C)(C)C)C(=O)OC(C)(C)C)cc1 [TCMDC-137262] | -6.983
CN(C)CCCOc1ccc(CN2CCC(c3c[nH]c4ccc(NCC5CCCCC5)cc34)CC2)cc1 [TCMDC-140737] | 96.97
Cc1ccc(C(NC(=O)Cc2ccccc2)c2ccc3cccnc3c2O)cc1 (stereo not shown) [TCMDC-125551] | 6.84
CC[C@H]1CN2CC[C@H]1C[C@H]2[C@H](O)c1cc(-c2ccc(F)cc2C)nc2ccc(OC)cc12 [TCMDC-141197] | 26.99
CC(C)c1ccc(NC(=O)c2ccc(NCCCN(C)Cc3ccccc3)c([N+](=O)[O-])c2)cc1 [TCMDC-125687] | -12.67
O=c1cc(NCCCNCc2cc(Br)ccc2F)[nH]c2ccccc12 [TCMDC-139424] | -33.84
CCCCCCNC(=O)C1Cc2c([nH]c3ccc(C)cc23)C2(CCN(Cc3ccccc3)CC2)N1 (stereo not shown) [TCMDC-141091] | 29.77
CN1CCN(CCCSc2ccc3c(c2)ncn3-c2cc(OCc3ccccc3C(F)(F)F)c(C(N)=O)s2)CC1 [TCMDC-135408] | 12.22
O=C(Nc1ccccc1)N(Cc1cccc(-c2cccc(CNCCc3ccccc3)c2)c1)C1CCN(Cc2ccccc2)CC1 [TCMDC-140587] | 90.55
OC1(c2ccc(Br)cc2)CCN(C2CCN(Cc3ccccc3)CC2)CC1 [TCMDC-124137] | 40.29
